Some test systems named below: HCT-15 colon; HT29 colon; SNB-75 CNS; SNB-19 CNS; U251 CNS; PC-3 prostate; SK-MEL-5 melanoma; UACC-62 melanoma; LOX IMVI melanoma; SK-MEL-28 melanoma; SK-MEL-2 melanoma; EKVX NSCLC; SN12C renal; UO-31 renal; TK-10 renal; ACHN renal; CAKI-1 renal; CCRF-CEM leukemia; MOLT-4 leukemia.
What all share (experiment): NCI-60 one-dose screen, 48 h (100 = growth as untreated, 0 = no growth, -100 = all killed)
Holding throughout (details): 10 µM unless noted

Compounds without any hit were thinned out: in the full panel of roughly 83,000, 20% have a hit.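 For each line, cells grew in 96-well plates with the test compound present at a single concentration for 48 hours.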 Values without a mark were called inactive. Activity calls are given as the source filed them. The calls were made as follows: active = growth percent below 10; inactive = the rest.

With `C#CCNC(=O)[C@]1(C)CC[C@]2(C)CC[C@@H]3C(=CC[C@H]4[C@@]3(C)CC[C@H]3C(C)(C)C(=O)CC[C@]43C)[C@@H]2C1`, the growth was 98% in the test on HCT-15 colon; 93.1% in the test with HT29 colon; 102% in the test on SNB-75 CNS; 102% in the test with SNB-19 CNS; 99.1% in the test with U251 CNS; 64.6% with PC-3 prostate. For the same molecule, the growth in the test on SK-MEL-5 melanoma was 93.3%; in the test with UACC-62 melanoma, 83.2%; in the test with LOX IMVI melanoma, 96.2%; with SK-MEL-28 melanoma it was 102%; in the test on SK-MEL-2 melanoma, 96.2%; in the test with EKVX NSCLC, 100%. Further, the growth in the test on SN12C renal was 97.9%; in the test with UO-31 renal, 80.5%; with TK-10 renal it was 86.4%; with ACHN renal, 98%; in the test on CAKI-1 renal it was 83.1%; in the test with CCRF-CEM leukemia it was 69.4%. The growth in the test with MOLT-4 leukemia was 93.1%.

For the molecule `CC1(C)CC[C@]2(C(=O)O)CC[C@]3(C)C(=CC[C@@H]4[C@@]5(C)Cc6c([nH]c7ccccc67)C(C)(C)[C@@H]5CC[C@]43C)[C@@H]2C1`, the growth in the test with HCT-15 colon was 21.3%; with HT29 colon, 27.2%; in the test on SNB-75 CNS, 49.4%; with SNB-19 CNS it was 60%; in the test on U251 CNS it was 25.7%; in the test on PC-3 prostate, 42.7%. Further, the growth in the test on SK-MEL-5 melanoma is 73.7%; in the test with UACC-62 melanoma, 63.7%; in the test on LOX IMVI melanoma, 40.3%; with SK-MEL-28 melanoma, 83.2%; in the test on SK-MEL-2 melanoma, 72.6%; in the test with EKVX NSCLC, 34.3%. Further, the growth in the test on SN12C renal was 42.8%; in the test with UO-31 renal it was 32.7%; in the test with TK-10 renal, 31.3%; with ACHN renal, 18.2%; in the test on CAKI-1 renal it was 17.5%; with CCRF-CEM leukemia it was 30.6%. Besides, the growth in the test with MOLT-4 leukemia was 32.3%.

Consider `C=C1C(=O)O[C@H]2[C@H]1CC/C(C(=O)NCCCCCNC(=O)/C1=C/CC[C@@]3(C)O[C@H]3[C@H]3OC(=O)C(=C)[C@@H]3CC1)=C\CC[C@@]1(C)O[C@@H]21`, for which the growth with HCT-15 colon is 95.5%; in the test with HT29 colon, 102%; with SNB-75 CNS, 103%; in the test on SNB-19 CNS it was 102%; with U251 CNS it was 99.3%; with PC-3 prostate it was 91.6%. The growth in the test with SK-MEL-5 melanoma is 100%; with UACC-62 melanoma, 97.9%; in the test with LOX IMVI melanoma, 99.9%; with SK-MEL-28 melanoma, 101%; in the test on SK-MEL-2 melanoma, 107%; in the test on EKVX NSCLC, 105%. For the same molecule, the growth is 109% with SN12C renal; 92.6% in the test on UO-31 renal; 96.5% in the test with TK-10 renal; 102% in the test on ACHN renal; 106% with CAKI-1 renal; 105% in the test with CCRF-CEM leukemia. In addition, the growth in the test on MOLT-4 leukemia is 96.2%.

In the case of `COc1cccc(-c2nc3occn3c2-c2ccnc(NCCNS(=O)(=O)c3ccc(C(F)(F)F)cc3)n2)c1`, the growth is 80% in the test with HCT-15 colon; 85.1% with HT29 colon; 87% in the test on SNB-75 CNS; 98% with SNB-19 CNS; 101% in the test with U251 CNS; 77.6% in the test with PC-3 prostate. The growth is 82.5% in the test with SK-MEL-5 melanoma; 66.5% in the test on UACC-62 melanoma; 93.3% in the test with LOX IMVI melanoma; 108% in the test on SK-MEL-28 melanoma; 98.2% with SK-MEL-2 melanoma; 84.3% with EKVX NSCLC. For the same molecule, the growth is 88.6% in the test on SN12C renal; 66.1% with UO-31 renal; 116% with TK-10 renal; 80.9% with ACHN renal; 64.3% with CAKI-1 renal; 92.1% in the test on CCRF-CEM leukemia. Also, the growth in the test with MOLT-4 leukemia was 75.3%.

For `c1ccc(-c2c(-c3ccccc3)[n+](Cc3ccc4ccccc4c3)c(-c3cccc4ccccc34)n2Cc2ccc3ccccc3c2)cc1`, the growth is -52.9% (active) in the test on HCT-15 colon; -49.7% (active) with HT29 colon; -57.9% (active) with SNB-75 CNS; -68.9% (active) in the test with SNB-19 CNS; -94.9% (active) in the test on U251 CNS; -60.8% (active) in the test on PC-3 prostate. In addition, the growth is -98.4% (active) with SK-MEL-5 melanoma; -64.8% (active) with UACC-62 melanoma; -98.9% (active) in the test on LOX IMVI melanoma; -71.8% (active) in the test with SK-MEL-28 melanoma; -77.9% (active) with SK-MEL-2 melanoma; -10.9% (active) in the test with EKVX NSCLC. In addition, the growth in the test on SN12C renal is -81.6% (active); in the test with UO-31 renal, -93.5% (active); in the test on TK-10 renal, -78% (active); in the test with ACHN renal, -100% (active); in the test on CAKI-1 renal it was -97.2% (active); in the test on CCRF-CEM leukemia, 1.74% (active). In the test on MOLT-4 leukemia, the growth was -25.8% (active).

With `N#Cc1c(NC(=O)NCc2ccccc2)sc2c1CCCCC2`, the growth in the test with HCT-15 colon was 15.2%; with HT29 colon it was 9.68% (active); in the test on SNB-75 CNS, 22.8%; in the test on SNB-19 CNS, 28.2%; with U251 CNS it was 24.8%; in the test with PC-3 prostate it was 28.7%. The growth in the test on SK-MEL-5 melanoma was 17.6%; with UACC-62 melanoma, 18.9%; in the test on LOX IMVI melanoma, 26.4%; with SK-MEL-28 melanoma, 67.4%; with SK-MEL-2 melanoma it was 39.1%; in the test on EKVX NSCLC, 39.3%. In addition, the growth in the test with SN12C renal was 30.3%; in the test on UO-31 renal, 46.7%; with TK-10 renal, 41.1%; in the test with ACHN renal, 43.4%; in the test with CAKI-1 renal, 29.8%; with CCRF-CEM leukemia, 14.7%. In addition, the growth with MOLT-4 leukemia was 18%.

Consider `O=C(Nc1ccc(NC(=O)c2cc(=O)[nH]c3ccccc23)cc1)Nc1cccc(Cl)c1`, for which the growth in the test with HCT-15 colon was 103%; in the test on HT29 colon, 88.4%; in the test with SNB-75 CNS, 74.4%; with SNB-19 CNS, 95.2%; in the test on U251 CNS it was 89.4%; in the test on PC-3 prostate, 76.5%. For the same molecule, the growth in the test on SK-MEL-5 melanoma was 92.9%; in the test on UACC-62 melanoma, 84.6%; in the test on LOX IMVI melanoma, 87.7%; in the test on SK-MEL-28 melanoma, 109%; in the test on SK-MEL-2 melanoma it was 101%; in the test with EKVX NSCLC, 85.2%. For the same molecule, the growth with SN12C renal is 88.8%; in the test on UO-31 renal, 65.3%; in the test with TK-10 renal, 90.2%; in the test on ACHN renal, 97.6%; in the test on CAKI-1 renal, 78.1%; in the test on CCRF-CEM leukemia it was 77.1%. Besides, the growth in the test on MOLT-4 leukemia was 79.7%.

On to `C=C1C(=O)O[C@H]2[C@H]1CC/C(COC(=O)NCc1c[nH]c3ccc(Br)cc13)=C\CC[C@@]1(C)O[C@@H]21`, for which the growth with HCT-15 colon is -70.2% (active); in the test on HT29 colon, -76.6% (active); in the test on SNB-75 CNS, -5.16% (active); in the test on SNB-19 CNS, 40.2%; in the test on U251 CNS it was 3.96% (active); in the test with PC-3 prostate it was 15.4%. The growth in the test on SK-MEL-5 melanoma was -27.1% (active); in the test on UACC-62 melanoma, -63% (active); in the test with LOX IMVI melanoma, -82% (active); in the test on SK-MEL-28 melanoma, -33.5% (active); in the test with SK-MEL-2 melanoma, 1.8% (active); in the test with EKVX NSCLC, -16.5% (active). Moreover, the growth is -43.2% (active) in the test with SN12C renal; -98.3% (active) in the test with UO-31 renal; -68.7% (active) in the test with TK-10 renal; -71.2% (active) with ACHN renal; -92.8% (active) in the test with CAKI-1 renal; -13.1% (active) in the test on CCRF-CEM leukemia. Also, the growth in the test on MOLT-4 leukemia is -2.46% (active).
